Test results from the OligoGym collection.

Target: ROPN1
Test: pooled miR-30 sensor sort-seq; sequence = guide strand
Details: shRNA
Note: reference of the scale not given here.

Point of comparison: TCCACTTTGGCAATATACGTGT, sensor-assay potency score (higher = more potent) -0.784. Against it:
- ATTCTGAAGTACAATCATCTCT — higher, 0.029
- TTCCATGTAGTTTAGCATCCTG — higher, -0.0226
- TCACTGTGATTATACCATCAGG — lower, -1.52
- ATCAGGGCCAATTACTTCCTGT — higher, -0.778
- TCCATGTAGTTTAGCATCCTGC — lower, -1.26
- TATGGTCACATGATAAGACCTC — higher, -0.256
- TACAAGAAAATTGATTTTGGGT — higher, 0.726

Target: RORB
Test: as above
Details: shRNA

Point of comparison: TTGTTCTGCTGGCTCCTCCTAA, sensor-assay potency score (higher = more potent) -0.741. Against it:
- TTGCTTAAATACCTGCAGCTTC — higher, -0.375
- TTTAATTTCTTCATAGGTGTGG — higher, 0.75
- TTAATTTCTTCATAGGTGTGGG — higher, 0.03
- TTCCAGTCATGTCAAGTCCTGA — higher, -0.578
- TATCTGTTTGATTCCAGTCATG — lower, -1.6
- TTCACATGTGATGACTCCGTAG — lower, -1.17
- TATAACGGAGGAAACAGTGTAT — higher, 0.0235
- TAGGGCAAGACACTTCTGCAGT — higher, -0.56
- TTGATCATTTTGACAGAGCTCC — higher, 0.0925
- TTAAACAGTTTCTCTGCCTTGG — higher, 0.233
- ATCATTTTGACAGAGCTCCATG — lower, -1.14

Target: RPF2
Test: as above
Details: shRNA

Point of comparison: TTACATCGAAATCATCGCCAGC, sensor-assay potency score (higher = more potent) -0.787. Against it:
- TTTCAGTGCATACACATCTTTA — higher, -0.778
- TTGTAGTTTGCTTAGGTCTTGC — higher, -0.359
- TTAAGTACTTTTGTCACTGTTG — higher, -0.124
- TTTGCTTAGGTCTTGCTTCTGC — higher, 0.678
- TTATATAGTACACCGTATGGTT — lower, -0.793
- TTAGTCTTCTATAATCTTCTGT — higher, 0.354
- TAGTCTTCTATAATCTTCTGTT — higher, -0.606
- ATAATCTTCTGTTACATCGAAA — higher, -0.564
- TTCAACAGCAACTTATAGCTTC — higher, 0.301
- TAATTTATAAAGGTCATCCGAT — higher, -0.21
- TCTTTTTATATAGTACACCGTA — higher, -0.652

Target: RPL19
Test: as above
Details: shRNA

Point of comparison: TTGCGTGCTTCCTTGGTCTTAG, sensor-assay potency score (higher = more potent) -0.319. Against it:
- TGTTTTTGAACACATTCCCCTT — lower, -1.21
- TTTTTGAACACATTCCCCTTCA — higher, -0.0211
- TACAGGCTGTGATACATGTGGC — lower, -1.14
- ATTGGGGTCTAACCAGACCTTC — lower, -1.59
- ATACATGTGGCGATCGATCTTC — higher, 0.46
- ATTGGCTGTACCCTTCCGCTTA — lower, -0.619
- TTCATTGGTCTCATTGGGGTCT — higher, 0.294
